Data: PubChem BioAssay (Tox21)
Inconclusive results are not listed. Entries that show only a call come without a potency. Calls of active or inactive are those of the source. Unless noted, the call rests on the fitted dose curve; in most records, active means well fitted cell-killing curve with a large enough effect in the repeat runs; inconclusive means weak or mixed curves, or effect the other way; inactive means no such curve, though single readings can be large or run the other way.

Columns and labels:
[1] = target: Bile acid receptor (Homo sapiens) (UniProt Q96RI1); assay: qHTS assay to identify small molecule antagonists of the farnesoid-X-receptor (FXR) signaling pathway (AID 743217; active means well fitted inhibition curve with a large enough effect in the signal ratio in the repeat runs, not every such curve was filed as active; the % refers to the signal ratio; further: potency means the concentration at half of the fitted maximal effect); details: HEK293T FXR-UAS-bla, beta-lactamase ratio, CDCA-stimulated, 16 h; series mostly up to 62.6 µM
Summary of the method: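 Antagonist mode against 50 uM (final) chenodeoxycholic acid stimulation in FXR-bla HEK 293T cells, 16 h at 37 °C. Inhibition detected as reduced beta-lactamase activity via LiveBLAzer B/G FRET fluorescence after 2 h at room temperature.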

[2] = qHTS assay to identify small molecule agonists of the farnesoid-X-receptor (FXR) signaling pathway - cell viability counter screen (AID 743218); details: FXR-bla HEK293T viability, CellTiter-Glo luminescence, 16 h; series mostly up to 62.6 µM; further: nearly all actives have a fitted effect of over 45% in size; further: potency means the concentration at half of the fitted maximal effect
Summary of the method: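 Cytotoxicity counter-screen run in parallel, same wells: FXR-UAS-bla HEK 293T cells dosed 16 h at 37 C, viability read by CellTiter-Glo luminescence after 30 min at room temperature.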

[3] = qHTS assay to identify small molecule antagonists of the farnesoid-X-receptor (FXR) signaling pathway - cell viability counter screen (AID 743221; active means well fitted cell-killing curve with a large enough effect in the repeat runs, not every such curve was filed as active; further: nearly all actives have a fitted effect of over 50% in size; further: potency means the concentration at half of the fitted maximal effect); details: FXR-bla HEK293T viability, CellTiter-Glo luminescence, 16 h; series mostly up to 62.6 µM
Summary of the method: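 Luminescence from CellTiter-Glo measures cytotoxicity in GeneBLAzer FXR-UAS-bla HEK 293T cells. Cells were exposed to compounds with 50 uM chenodeoxycholic acid (final) for 16 h at 37 C, in wells also used for the reporter readout.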

[4] = qHTS assay to identify small molecule agonists of the vitamin D receptor (VDR) signaling pathway - cell viability counter screen (AID 743224); details: VDR-bla HEK293T viability, CellTiter-Glo luminescence, 16 h; series mostly up to 62.6 µM; further: nearly all actives have a fitted effect of over 50% in size; further: potency means the concentration at half of the fitted maximal effect
Summary of the method: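 Viability is measured in the same wells as the VDR-bla reporter assay: after 16 h compound treatment and 2 h substrate loading, CellTiter-Glo is added and luminescence read 30 min later.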

[5] = qHTS assay to identify small molecule antagonists of the vitamin D receptor (VDR) signaling pathway - cell viability counter screen (AID 743225); details: VDR-bla HEK293T viability, CellTiter-Glo luminescence, 16 h; series mostly up to 61 µM; further: nearly all actives have a fitted effect of over 50% in size; further: potency means the concentration at half of the fitted maximal effect
Summary of the method: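 Read-out: CellTiter-Glo luminescence measured 30 min after reagent addition at room temperature. Cells were VDR-bla HEK 293T exposed 16 h at 37C, 5% CO2, to compound with 3 nM final calcitriol agonist.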

[6] = target: Vitamin D3 receptor (Homo sapiens) (UniProt P11473); assay: qHTS assay to identify small molecule antagonists of the vitamin D receptor (VDR) signaling pathway (AID 743223; active means well fitted inhibition curve with a large enough effect in the signal ratio in the repeat runs, not every such curve was filed as active; the % refers to the signal ratio); details: VDR-UAS-bla HEK293T, beta-lactamase FRET ratio, 16 h; series mostly up to 61 µM
Summary of the method: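 Antagonist mode uses 1alpha,25-dihydroxyvitamin D3 at 3 nM final as stimulus. VDR-bla cells receive compounds in DMSO, incubate 16 h at 37C, then a beta-lactamase FRET substrate for 2 h at room temperature before fluorescence measurement.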

[7] = target: Bile acid receptor (Homo sapiens) (UniProt Q96RI1); assay: qHTS assay to identify small molecule agonists of the farnesoid-X-receptor (FXR) signaling pathway (AID 743220; active means well fitted activation curve with a large enough effect in the signal ratio in the repeat runs, not every such curve was filed as active; the % refers to the signal ratio; further: potency means the concentration at half of the fitted maximal effect); details: HEK293T FXR-UAS-bla, beta-lactamase FRET ratio, 16 h; series mostly up to 62.6 µM
Summary of the method: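 Beta-lactamase reporter under UAS control in GeneBLAzer FXR HEK 293T cells (5000/well) measured with LiveBLAzer FRET substrate after 2 h at room temperature. Compound exposure lasted 16 h at 37C.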

[8] = target: Vitamin D3 receptor (Homo sapiens) (UniProt P11473); assay: qHTS assay to identify small molecule agonists of the vitamin D receptor (VDR) signaling pathway (AID 743222; calls by dose curve); details: HEK293T VDR-UAS-bla, beta-lactamase FRET ratio, 16 h; series mostly up to 63.5 µM
Summary of the method: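 Quantitative HTS agonist-mode screen: compounds in DMSO were pin-transferred onto VDR-bla cells and incubated 16 h at 37C, 5% CO2. Reporter activity was detected with LiveBLAzer B/G FRET substrate after 2 h at room temperature.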

Chain of Vitamin D3 receptor (Homo sapiens) (P11473 whole entry, looked up): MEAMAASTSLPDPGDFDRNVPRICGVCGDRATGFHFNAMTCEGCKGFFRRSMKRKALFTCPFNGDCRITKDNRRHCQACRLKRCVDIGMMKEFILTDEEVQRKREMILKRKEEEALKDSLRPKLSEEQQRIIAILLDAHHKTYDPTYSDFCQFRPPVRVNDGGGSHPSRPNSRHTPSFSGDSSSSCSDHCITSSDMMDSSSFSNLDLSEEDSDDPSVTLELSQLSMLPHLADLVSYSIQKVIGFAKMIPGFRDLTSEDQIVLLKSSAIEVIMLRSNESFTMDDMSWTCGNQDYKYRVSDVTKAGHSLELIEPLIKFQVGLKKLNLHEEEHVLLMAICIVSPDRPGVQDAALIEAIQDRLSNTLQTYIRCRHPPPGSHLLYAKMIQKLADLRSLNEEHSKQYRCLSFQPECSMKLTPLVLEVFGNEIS
Chain of Bile acid receptor (Homo sapiens) (Q96RI1 whole entry, looked up): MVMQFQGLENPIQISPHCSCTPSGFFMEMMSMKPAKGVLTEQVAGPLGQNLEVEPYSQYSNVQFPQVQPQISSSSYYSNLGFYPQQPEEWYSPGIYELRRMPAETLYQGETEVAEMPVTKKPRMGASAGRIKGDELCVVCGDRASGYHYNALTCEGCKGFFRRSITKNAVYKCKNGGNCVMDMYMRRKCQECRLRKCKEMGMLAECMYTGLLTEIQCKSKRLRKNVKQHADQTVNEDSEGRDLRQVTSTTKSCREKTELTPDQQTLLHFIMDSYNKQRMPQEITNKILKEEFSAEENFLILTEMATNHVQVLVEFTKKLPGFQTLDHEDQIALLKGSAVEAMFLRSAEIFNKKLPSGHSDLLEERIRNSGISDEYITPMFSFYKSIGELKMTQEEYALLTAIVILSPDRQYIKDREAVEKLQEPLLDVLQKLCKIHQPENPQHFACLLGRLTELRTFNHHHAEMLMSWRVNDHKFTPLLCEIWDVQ

Structure (SMILES) | Potency [1] | Potency [2] | Potency [3] | Potency [4] | Potency [5] | Potency [6] | Potency [7] | Potency [8]
COc1cc(C(C)C)c2c(c1)S(=O)(=O)N(COc1cc(=O)n3cccc(OCCN4CCCCC4)c3n1)C2=O | inactive | inactive | inactive | inactive | inactive |  |  | 
CC1=C(/C=C/C(C)=C/C=C/C(C)=C\C=O)C(C)(C)CCC1 |  | 46.4 µM (active) |  | 41.3 µM (active) |  |  |  | 
CO[C@H]1C=CO[C@@]2(C)Oc3c(C)c(O)c4c(O)c(cc(O)c4c3C2=O)NC(=O)/C(C)=C\C=C/[C@H](C)[C@H](O)[C@@H](C)[C@@H](O)[C@@H](C)[C@H](OC(C)=O)[C@@H]1C |  |  | inactive | inactive | inactive | inactive |  | 
CCCCCCCC/C=C/CCCOC(C)=O | inactive |  |  |  | inactive |  | inactive | inactive
CN(C)CCCN1c2ccccc2Sc2ccc(C(F)(F)F)cc21 |  | 11.9 µM (active) |  |  |  |  | inactive | inactive
Brc1ccccc1-c1ccccc1 |  |  |  | inactive |  |  |  | inactive
CC(C)c1cccc(C(C)C)c1N1C(=O)c2ccc(O)cc2C1=O |  | inactive | inactive | 43.6 µM (active) | 49 µM (active) |  |  | 
c1ccc(Sc2ccccc2)cc1 |  | inactive | inactive | 49 µM (active) | inactive | inactive |  | inactive
c1cc(OCC2CO2)cc(OCC2CO2)c1 (configuration not stated) | inactive | inactive | inactive |  | inactive |  |  | inactive
Clc1ccc(C(Cn2ccnc2)OCc2c(Cl)cccc2Cl)c(Cl)c1 (configuration not stated) | 21.1 µM (active) | 21.1 µM (active) | 26.6 µM (active) | 33.5 µM (active) | inactive |  | 10.6 µM (active) | inactive
Cc1c(C(=O)O)cccc1[N+](=O)[O-] | inactive |  |  |  | inactive |  | inactive | 
CCc1ccc(O)c(C(C)(C)C)c1 |  | inactive |  |  | 38.9 µM (active) |  |  | inactive
CC(=O)Oc1ccc(C2(c3ccc(OC(C)=O)cc3)Oc3ccccc3NC2=O)cc1 |  |  | inactive | inactive | inactive |  | inactive | 
